Data taken from a collection of fitness landscapes (doi:10.1016/j.celrep.2020.107928).
The full ranking holds about 81,000 sequences; the median of “one-hybrid fitness for binding NBS DNA” is about -0.1, and the highest 2% start at about 0.36. For the sample, the highest values were picked, then their nearest neighbours and some sequences at random.

B1: Caulobacter ParB omega fusion; a variant is named by its letters at X, in order, B8GW30 (parent)
chain: MESVVVGEPGMSEGRRGLGRGLSALLGEVDAAPAQAPGEQLGGSREAPIEILQRNPDQPRRTFREEDLEDLSNSIREKGVLQPILVRPSPDTAGEYQIVAGERAWRAAQRAGLKTVPIMVRELDDLAVLEIGIIENVQRADLNVLEEALSYKVLMEKFERTQENIAQTIGKSXSHVANXMRLLXLPDEVQSYLVSGELTAXHARAIAAAADPVALAKQIIEGGLSVRETEALARKAPNLSAGKSKGGRPPRVKDTDTQALESDLSSVLGLDVSIDHRGSTGTLTITYATLEQLDDLCNRLTRGI

Variants of: B1
Test: one-hybrid fitness for binding NBS DNA (the Noc-binding site; scaled: cognate 1, non-cognate 0); higher = stronger binding
Details: with NBS DNA site
Procedure, shortened: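 In E. coli USO, a HIS3 reporter with its site placed 19 bp from the promoter was used to select Caulobacter ParB variants randomised at four specificity codons. Growth lasted 48 hours at 37°C on histidine-free M9 containing 0.1 mM IPTG and 5 mM 3-AT. Fitness was taken as the log change in variant-to-wild-type read ratio from Illumina sequencing of pre- and post-selection plasmids, rescaled between the non-cognate and cognate sites.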

Row | Variant | one-hybrid fitness for binding NBS DNA
1 | EAVR | ≤ 0.2
2 | PVAE | ≤ 0.2
3 | NTRS | ≤ 0.2
4 | QTRS | 0.811
5 | QTQN | ≤ 0.2
6 | QTWS | 0.444
7 | QTWN | ≤ 0.2
8 | QMCS | 0.38
9 | QTES | 0.317
10 | QTQS | 0.504
11 | QTQP | ≤ 0.2
12 | QMCD | ≤ 0.2
13 | QMCP | ≤ 0.2
14 | QTWP | ≤ 0.2
15 | MSSN | ≤ 0.2
16 | FFKL | ≤ 0.2
17 | LPTN | ≤ 0.2
18 | HFHL | ≤ 0.2
19 | QSEF | ≤ 0.2
20 | TASS | ≤ 0.2
21 | DAGG | ≤ 0.2
22 | DEKT | ≤ 0.2
23 | QSCS | 0.296
24 | QCCS | 0.393
25 | QPCS | ≤ 0.2

Row | Variant | one-hybrid fitness for binding NBS DNA
26 | QTLP | ≤ 0.2
27 | QTLD | ≤ 0.2
28 | QTLS | 0.426
29 | ERTA | ≤ 0.2
30 | TLTL | ≤ 0.2
31 | EMRG | ≤ 0.2
32 | RLNS | 0.493
33 | RPNS | ≤ 0.2
34 | RSDS | ≤ 0.2
35 | RCNS | 0.557
36 | RLDS | ≤ 0.2
37 | RMDS | ≤ 0.2
38 | RMNS | 0.481
39 | RSNS | 0.508
40 | RFNS | 0.331
41 | RSND | ≤ 0.2
42 | RLND | ≤ 0.2
43 | RMNP | ≤ 0.2
44 | PYGH | ≤ 0.2
45 | TCDT | ≤ 0.2
46 | SICL | ≤ 0.2
47 | ITNT | ≤ 0.2
48 | QLLN | ≤ 0.2
49 | QPKP | ≤ 0.2
50 | QPKR | 0.405

Row | Variant | one-hybrid fitness for binding NBS DNA
51 | QSKP | 0.229
52 | QEKR | 0.285
53 | QSKD | 0.203
54 | QSKR | 0.979
55 | QDKR | 0.32
56 | QLVR | 0.34
57 | QLKM | 0.318
58 | QLKR | 0.932
59 | QCKR | 1.08
60 | QGKR | 0.358
61 | AWRM | ≤ 0.2
62 | VLCG | ≤ 0.2
63 | GDPR | ≤ 0.2
64 | GMNC | ≤ 0.2
65 | GYHN | ≤ 0.2
66 | GMFV | ≤ 0.2
67 | GDMV | ≤ 0.2
68 | PAFV | ≤ 0.2
69 | GFQR | ≤ 0.2
70 | KNLN | ≤ 0.2
71 | QAVR | 0.358
72 | QAKR | 0.982
73 | QIKR | 0.853
74 | QIIR | ≤ 0.2
75 | QAKG | 0.313

Row | Variant | one-hybrid fitness for binding NBS DNA
76 | QIVR | 0.271
77 | SPHS | ≤ 0.2
78 | GILL | ≤ 0.2
79 | CSWG | ≤ 0.2
80 | VYLS | ≤ 0.2
81 | RVCD | ≤ 0.2
82 | RVCR | 0.436
83 | RVCT | 0.433
84 | RVCS | 0.444
85 | RVRS | 0.577
86 | RVRN | ≤ 0.2
87 | RVYS | 0.351
88 | RVCP | ≤ 0.2
89 | RVCN | ≤ 0.2
90 | RVCH | ≤ 0.2
91 | RVCM | ≤ 0.2
92 | RVCY | ≤ 0.2
93 | TIPT | ≤ 0.2
94 | LYLM | ≤ 0.2
95 | HSTN | ≤ 0.2
96 | QCVS | 0.381
97 | NRKS | ≤ 0.2
98 | DRKS | ≤ 0.2
99 | QRVS | 0.561
100 | QSVS | 0.228

Row | Variant | one-hybrid fitness for binding NBS DNA
101 | QRKS | 0.778
102 | QPVS | 0.202
103 | QRKP | 0.404
104 | ANSS | ≤ 0.2
105 | LCGR | ≤ 0.2
106 | TETQ | ≤ 0.2
107 | TNPC | ≤ 0.2
108 | YPLP | ≤ 0.2
109 | YFGS | ≤ 0.2
110 | QNIT | ≤ 0.2
111 | ATQS | ≤ 0.2
112 | NPLV | ≤ 0.2
113 | WWKR | 0.203
114 | QRVP | ≤ 0.2
115 | QRKD | 0.377
116 | QRVN | 0.259
117 | QRKN | 0.573
118 | QRVH | 0.387
119 | QRKH | 0.766
120 | QPKH | ≤ 0.2
121 | QRVD | ≤ 0.2
122 | QCKD | 0.337
123 | QRPH | ≤ 0.2
124 | EGSD | ≤ 0.2
125 | SHRM | ≤ 0.2

Row | Variant | one-hybrid fitness for binding NBS DNA
126 | SFTP | ≤ 0.2
127 | GMTV | ≤ 0.2
128 | AWKC | ≤ 0.2
129 | HLVG | ≤ 0.2
130 | QNYP | ≤ 0.2
131 | MSYR | ≤ 0.2
132 | KGQY | ≤ 0.2
133 | LHCR | ≤ 0.2
134 | RKVV | ≤ 0.2
135 | RPMF | ≤ 0.2
136 | YCQV | ≤ 0.2
137 | FVKY | ≤ 0.2
138 | QRHQ | 0.431
139 | QPHG | ≤ 0.2
140 | QRHC | 0.437
141 | QRHG | 0.403
142 | QSHM | ≤ 0.2
143 | QCHQ | 0.269
144 | QCHM | ≤ 0.2
145 | QCHG | ≤ 0.2
146 | QSHC | ≤ 0.2
147 | QRHM | 0.438
148 | QCHC | 0.238
149 | QSHQ | ≤ 0.2
150 | TMAD | ≤ 0.2

Row | Variant | one-hybrid fitness for binding NBS DNA
151 | KMQL | ≤ 0.2
152 | QRHH | 0.61
153 | QRHF | 0.347
154 | QRHP | 0.303
155 | QRHI | 0.358
156 | QRHD | 0.294
157 | QCHH | 0.333
158 | QRHS | 0.718
159 | QPHH | ≤ 0.2
160 | QRHN | 0.437
161 | ATVR | ≤ 0.2
162 | ASPP | ≤ 0.2
163 | AERS | ≤ 0.2
164 | AVLE | ≤ 0.2
165 | HTYV | ≤ 0.2
166 | WTPE | ≤ 0.2
167 | PKNM | ≤ 0.2
168 | VQKH | ≤ 0.2
169 | SIHM | ≤ 0.2
170 | DQIS | ≤ 0.2
171 | AINC | ≤ 0.2
172 | PFAM | ≤ 0.2
173 | ERKR | 0.275
174 | RRKR | 0.929
175 | RRVR | 0.699

Row | Variant | one-hybrid fitness for binding NBS DNA
176 | REKR | 0.228
177 | NEMS | ≤ 0.2
178 | SEDT | ≤ 0.2
179 | RTFF | ≤ 0.2
180 | RCEV | ≤ 0.2
181 | RCNV | ≤ 0.2
182 | RRVV | 0.229
183 | RRRV | 0.655
184 | RNYV | ≤ 0.2
185 | RRKV | 0.694
186 | RCKV | 0.23
187 | RRYV | 0.254
188 | RNEV | 0.385
189 | RRDV | 0.223
190 | RCRV | 0.257
191 | RRNV | 0.456
192 | AVRK | ≤ 0.2
193 | KHMG | ≤ 0.2
194 | LTMT | ≤ 0.2
195 | MTLT | ≤ 0.2
